The whole screen tested about 320,000 compounds, of which about 3,300 (1%) were called active. This excerpt belongs to a sample that is enriched for actives. A number with no mark means an inactive call.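 Rule for the calls: active = every valid replicate shows activation above 250% relative to neutral control wells; inactive = the rest, any valid replicate at or below 250%.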

The nature of the assay: yeast Mot1-301 growth rescue at high temperature, primary screen, SUMOylation pathway inhibitor project, S. cerevisiae, ATP luminescence, 38.5C (AID 2716).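 Note: OY570 slx delta 5 strain wells were the positive control but not used for scaling.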 The note with it: S. cerevisiae Mot1-301 growth rescue, at 18.8 µM, stronger effect = higher value, percent above DMSO median, 100 means doubled.
As to `CC1CC(C)CN(c2ccc(S(=O)(=O)N3CCOCC3)cc2)C1` (configuration not stated), the growth rescue was 18.2%.
In the case of `COCCNC(=O)C(c1ccc(C)cc1)N(C(=O)CCC(=O)Nc1ccccn1)c1cccc(C)c1` (configuration not stated), the growth rescue was 451% (active).
Regarding `COc1ccc(N(CC(=O)Nc2cccc3ccccc23)S(C)(=O)=O)c(OC)c1`, the growth rescue was 9.81%.
With `CCOC(=O)C1CCCN(C(=O)c2ccc(C)c(S(=O)(=O)N3CCCCC3)c2)C1` (configuration not stated), the growth rescue is -5.7%.
In the case of `COc1ccc(OC)c(C(=O)NC(CC(N)=O)c2ccc(N3CCC(N4CCCCC4)CC3)c([N+](=O)[O-])c2)c1` (configuration not stated), the growth rescue was -11.8%.
With `C=CC1=C(C(=O)O)N2C(=O)[C@@H](NC(=O)/C(=N/OCC(=O)O)c3csc(N)n3)[C@H]2SC1`, the growth rescue is 328% (active).
The value for `O=C(CN1CCCCC1)N1c2ccccc2Sc2ccc(C(F)(F)F)cc21` was 1.37%.
On to `CCSC(C)CC1C/C(=N/O)c2c(C)noc2C1` (configuration not stated), for which the growth rescue was 5.53%.
The result for `CC(C)n1c(NCc2c[nH]c3ccccc23)nc2ccccc21` reads 5.8%.
In the case of `O=C(CNS(=O)(=O)c1ccccc1)NCC(=O)OCc1ccccc1F`, the growth rescue is -4.19%.
With `Cc1ccc(C)c(OCCC(=O)OCC(=O)c2ccc3c(c2)NC(=O)CO3)c1`, the growth rescue was 0.132%.
On to `Cc1cccc(NC(=O)c2ccc3c(=O)n(CC4CCCO4)c(=S)[nH]c3c2)c1` (configuration not stated), for which the growth rescue was -20.5%.
Take `COc1ccc(-c2[nH]nc3c2C(c2ccncc2)C(C#N)=C(N)O3)cc1` (configuration not stated): the growth rescue is 577% (active).
As for `COC(=O)c1cccc(N(C(=O)CNC(=O)c2cccs2)C(C(=O)NCC2CCCO2)c2ccc(OC)c(OC)c2)c1` (configuration not stated), the growth rescue is -4.04%.
On to `CN(CC(=O)NCc1cccnc1)S(=O)(=O)c1cc(Cl)ccc1Cl`, for which the growth rescue is 249%.
As to `C/[N+]([O-])=C\c1ccc([N+](=O)[O-])o1`, the growth rescue was 330% (active).
For `Cc1cccc(N(C)C(=O)c2cc3c(=O)[nH]c4ccc(C)cc4c3s2)c1`, the growth rescue was 675% (active).
For `COc1ccc(OC)c(CNC(=O)c2cc(=O)[nH]c3ccc(S(=O)(=O)N4CCCC4)cc23)c1`, the growth rescue is 46.7%.
For the compound `CCOc1ccc(N(CC)S(=O)(=O)c2cccc3nsnc23)cc1`, the growth rescue was 487% (active).
The result for `CCCCNC(=O)CN1C(=O)NC(Cc2ccccc2)(Cc2ccccc2)C1=O` reads -4.3%; that for `O=C(Nc1ccccc1N1CCCC1)c1ccc2ccccc2c1`, -24.5%; that for `N#Cc1c(-c2ccccc2)nc(SCc2ccc([N+](=O)[O-])cc2)[nH]c1=O`, 10.6%.
For the compound `Cc1sc2nc(CSCC(=O)Nc3c(Cl)cccc3Cl)[nH]c(=O)c2c1C`, the growth rescue is 2.95%.
For `CCOc1ccc(/C=N/Nc2nncc(-c3ccccc3)n2)cc1OC`, the growth rescue is 999% (active).
With `CCOc1ccc(S(=O)(=O)NCCC(=O)N2CCCCCCC2)cc1`, the growth rescue is 10%.
Turning to `CN1CCN(S(=O)(=O)c2cccc(C(=O)Nc3cccc(S(N)(=O)=O)c3)c2)CC1`, the growth rescue is -8.57%.
Turning to `O=C(Nc1nn(Cc2ccccc2F)cc1Br)c1cccs1`, the growth rescue was 13%.
On to `O=C(CP(=O)(c1ccccc1)c1ccccc1)N1CCOCC1`, for which the growth rescue was 634% (active).
The value for `CN(/C(=N/S(=O)(=O)c1cccs1)c1ccccc1)c1ccc(O)cc1` was 313%; that for `COC(=O)Cc1ccc(OC(=O)C2CCN(S(=O)(=O)c3ccc(OC)c(OC)c3)CC2)cc1` was -14.9%; that for `C/C(CC(O)(/C=N/O)c1ccccc1)=N\O` (configuration not stated) was 0.714%.
In the case of `Cc1c(NC(=O)c2c([N+](=O)[O-])cnn2C)c(=O)n(-c2ccccc2)n1C`, the growth rescue is 0.562%.
For `CCOc1ccc(OCC(=O)OC(C)C(=O)NC2CCCCC2C)cc1` (configuration not stated), the growth rescue was 4.11%.
For `CCOC(=O)c1cc(C(=O)Nc2ccc(S(=O)(=O)Nc3ccc(OC)cc3)cc2)nn1C`, the growth rescue was 1.95%.
The result for `O=C(NCCN1CCOCC1)c1cccc(S(=O)(=O)Nc2ccc(F)cc2)c1` reads 18.1%; that for `Cn1c(=O)n(C)c2cc(C(=O)Nc3ccc(Br)cc3)ccc21`, 15%; that for `Nc1nonc1-n1nnc(C(=O)N/N=C/c2cc(Br)ccc2O)c1CSC1=NCCS1`, -10.1%.
Turning to `C=CCC(Nc1ccccc1)c1cccc(OC)c1OC` (configuration not stated), the growth rescue is -16.1%.
As for `O=C(OCCN1C(=O)c2ccccc2C1=O)[C@@H]1CC(O)CN1S(=O)(=O)c1ccccc1[N+](=O)[O-]` (some centres not stated), the growth rescue is -16.3%.
`CCOC(=O)C1CCN(C(=O)c2cccc(S(=O)(=O)N(CC)c3ccccc3)c2)CC1`: the growth rescue was -7.37%.
For `O=C(O)Cn1c(Cc2ccccc2)nc2ccccc21`, the growth rescue was -4.16%.
Take `Cc1csc2nc(O)c(C(=O)NCCN3CCOCC3)c(=O)n12`: the growth rescue was 25.8%.
The result for `Cc1ccc(Cc2nnc(SCC(=O)Nc3ccccc3C)[nH]c2=O)cc1` reads 579% (active); that for `CCCSc1nc2c(c(=O)n(C)c(=O)n2C)n1Cc1ccc(C)cc1`, -26.2%.
The value for `CO/N=C(/CS(=O)(=O)c1ccc(Br)cc1)c1ccc(OC)cc1` was -7.59%; that for `CC(=O)Oc1ccccc1C1=NN(C(C)=O)C(c2ccccc2)C1` (configuration not stated) was -0.218%; that for `CCC(=C/c1sc2ccc3ccccc3c2[n+]1C)/C=C1\Sc2ccc3ccccc3c2N1C` was 6.07%.
Take `Cc1ccc(S(=O)(=O)CCC(=O)OCC(=O)N(C)C2CCS(=O)(=O)C2)cc1` (configuration not stated): the growth rescue is 366% (active).
As for `Cc1ccc(OCC(=O)NC(C)c2ccccc2)cc1C` (configuration not stated), the growth rescue was -6.93%.
`COC(=O)c1c(C)cc(O)c(C)c1O`: the growth rescue was 2.55%.
Take `O=C(Nc1ccccc1F)c1ccc2c(c1)OCO2`: the growth rescue is 3.63%.
The result for `COc1ccccc1OC(C)C(=O)Nc1ccc(S(=O)(=O)Nc2nccs2)cc1` (configuration not stated) reads 7.27%; that for `CC(=O)Nc1ccc(/C(C)=N/NC(=O)CN(c2ccccc2Br)S(C)(=O)=O)cc1`, -7.93%; that for `CCCC(=O)N(CCN1CCOCC1)c1nc2ccc(OCC)cc2s1`, 371% (active).
As to `NC(N)=NCCCc1cn(CC(=O)N2CCNCC2)nn1`, the growth rescue was 3.99%.
For `COc1cccc(C(CC(=O)NCCN2CCOCC2)NS(=O)(=O)c2ccc(C)cc2)c1OC` (configuration not stated), the growth rescue was -1.44%.
With `COc1ccccc1/C=C/C(=O)NC1CC2CCC1C2` (configuration not stated), the growth rescue was -19.4%.

The values are drawn from PubChem BioAssay AID2716 (Broad Institute, 2010).
